Here are results for seven compounds from PubChem BioAssay (EPA / NIEHS).

Molecules are shown by their SMILES. Active and inactive are the calls of the source. How the source made its calls: active means hit-call score of the fitted dose curve at least 0.9, where 1 is the maximum; inactive means score below 0.9.

Assay [1] is described as follows: ATG_CRE_CIS: Attagene CIS-FACTORIAL HepG2 Assay for human cAMP Responsive Element (CRE) binding protein 3 (AID 2282926). The conditions noted are these: HepG2 CRE cis-reporter, Attagene multiplexed mRNA; actives raise or lower the signal. In a few lines: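 Capillary electrophoresis of 6-FAM-labelled, HpaI-digested PCR products quantified reporter transcripts. These came from HepG2 transiently transfected with cis-element reporters and exposed to test chemicals for 24 hours, with DMSO defining baseline activity.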

Assay [2] addresses CCAAT/enhancer-binding protein beta (Homo sapiens) (UniProt P17676). Briefly: ATG_C_EBP_CIS: Attagene CIS-FACTORIAL HepG2 Assay for human CCAAT/Enhancer Binding Protein (C/EBP) beta (AID 2282927). The conditions noted are these: HepG2 Attagene cis-factorial transcription factor reporter; actives raise or lower the signal. The method in brief: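 HepG2 transiently transfected with multiplexed reporter units under cis-regulatory promoters reporting endogenous C/EBPb activity. After 24 h exposure, reporter mRNA assayed by RT-PCR, fluorescent labelling, HpaI digestion and capillary electrophoresis; bidirectional fitting versus DMSO.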

Assay [3] can be described thus: ATG_CMV_CIS: Attagene CIS-FACTORIAL HepG2 Assay for human CMV (Internal Marker) (AID 2282928).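 Further: endpoint acts as a background internal control marker rather than a target.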 The conditions noted are these: HepG2 CMV promoter reporter, transcription factor profiling; actives raise or lower the signal. In a few lines: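 24 h chemical treatment, HepG2 with transient multi-reporter transfection; RNA → oligo(dT) RT → PCR → 6-FAM extension → HpaI digest → CE fluorescence. Bidirectional fit, DMSO negative control.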

A short description of assay [4]: ATG_DR4_LXR_CIS: Attagene CIS-FACTORIAL HepG2 Assay for human Liver X Receptor (LXR), DR4 submotif (AID 2282929). The conditions noted are these: HepG2 Attagene DR4 cis-reporter, mRNA transcription; actives raise or lower the signal. In a few lines:
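Transiently transfected HepG2 liver cells; cis-regulated reporters; 24 h dosing. RT-PCR plus CE read-out of reporter mRNA. DMSO baseline, bidirectional curve fitting.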

In assay [5] the target is Aryl hydrocarbon receptor (Homo sapiens) (UniProt P35869). Briefly: ATG_Ahr_CIS: Attagene CIS-FACTORIAL HepG2 Assay for human Aryl Hydrocarbon Receptor (Ahr) (AID 2282930). The conditions noted are these: HepG2 AhR cis-factorial reporter transcription; actives raise or lower the signal. In a few lines:
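HepG2 cells transiently transfected with cis-element-driven multiplexed reporter units; endogenous AhR activity read as reporter mRNA 24 h after dosing, via RT-PCR, 6-FAM labelling, HpaI digestion and capillary electrophoresis. Bidirectional fit relative to DMSO.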

Assay [6] can be described thus: ATG_AP_1_CIS: Attagene CIS-FACTORIAL HepG2 Assay for human Activator Protein 1 (AP-1) (AID 2282931). The conditions noted are these: HepG2 Attagene cis-factorial AP-1 reporter mRNA; actives raise or lower the signal. In a few lines: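 We transfected HepG2 cells transiently with a set of cis-regulated reporter transcription units, dosed them for 24 h, and quantified reporter mRNA via RT-PCR and capillary electrophoresis, scoring gain or loss of signal relative to DMSO.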

Assay [7] can be described thus: ATG_BRE_CIS: Attagene CIS-FACTORIAL HepG2 Assay for human Bone Morphogenetic Protein (BMP) Response Element (BRE) (AID 2282933). The conditions noted are these: HepG2 BMP response element reporter, Attagene transcription factor profiling; actives raise or lower the signal. The method in brief:
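Endogenous transcription factor activity at a BMP response element was monitored in transfected HepG2 cells 24 h after dosing. Fluorescent RT-PCR products were resolved by capillary electrophoresis, and activity was fitted in both directions versus DMSO.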

Assay [8] concerns the target Retinoic acid receptor alpha (Homo sapiens) (UniProt P10276). Briefly: ATG_DR5_RAR_CIS: Attagene CIS-FACTORIAL HepG2 Assay for human Retinoic Acid Receptor Alpha (RARE), DR5 submotif (AID 2282934). The conditions noted are these: HepG2 Attagene cis-factorial RARE DR5 reporter, mRNA; actives raise or lower the signal. The method in brief: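 HepG2 cells transiently transfected with multiplexed reporter units; DR5 cis-element drives reporter through endogenous transcription factors. After 24 h dosing, reporter mRNA quantified by RT-PCR, fluorescent labeling, HpaI digestion and capillary electrophoresis; bidirectional fitting versus DMSO.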

Assay [9] concerns the target Transcription factor E2F1 (Homo sapiens) (UniProt Q01094). Briefly: ATG_E2F_CIS: Attagene CIS-FACTORIAL HepG2 Assay for human E2F Transcription Factor 1 (AID 2282935). The conditions noted are these: HepG2 Attagene cis-reporter, E2F reporter RNA transcripts; actives raise or lower the signal. The method in brief:
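Transient MRTU transfection of HepG2; 24 h compound exposure; RNA → oligo(dT) RT → PCR → FAM label → HpaI cut → CE fluorescence. Gain/loss of signal fit against DMSO.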

Assay [10] can be described thus: ATG_E_Box_CIS: Attagene CIS-FACTORIAL HepG2 Assay for human Enhancer Box (E-box) (AID 2282936). The conditions noted are these: HepG2 E-box cis-reporter transcription, actives raise or lower the signal. In a few lines:
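Transiently transfected HepG2, endogenous TF-driven reporters, 24 h dosing. Readout: RT-PCR plus capillary electrophoresis of fluorescent reporter fragments. Gain or loss of signal fitted bidirectionally against DMSO baseline.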

Assay [11] in a line: ATG_M_61_CIS: Attagene CIS-FACTORIAL HepG2 Assay for M61 Transcription Factor (Internal Marker) (AID 2282937). The conditions noted are these: HepG2 Attagene CIS-FACTORIAL M61 internal marker reporter; actives raise or lower the signal. In a few lines: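 Multiplexed reporter mRNA assay, HepG2 human hepatoma cells, 24 h treatment. Signal: FAM-labelled, HpaI-digested RT-PCR fragments by CE. Fit: bidirectional, baseline DMSO.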

Assay [12] can be described thus: ATG_EGR_CIS: Attagene CIS-FACTORIAL HepG2 Assay for human Early Growth Response 1 (EGR1) (AID 2282938). The conditions noted are these: HepG2 Attagene CIS-FACTORIAL EGR reporter mRNA; actives raise or lower the signal. In a few lines:
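Multiplexed cis-reporter system in human hepatoma HepG2 cells, transiently transfected. Cells are dosed for 24 h; reporter transcripts are amplified, fluorescently tagged and sized by capillary electrophoresis, with DMSO as negative control.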

Assay [13] is described as follows: ATG_M_19_CIS: Attagene CIS-FACTORIAL HepG2 Assay for M19 Transcription Factor (Internal Marker) (AID 2282939). The conditions noted are these: HepG2 Attagene CIS-FACTORIAL M19 internal marker reporter; actives raise or lower the signal. The method in brief:
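Background-control endpoint from a multiplexed HepG2 reporter panel. Cells carrying cis-regulated reporter constructs are treated 24 h, then reporter transcripts are amplified, fluorescently labelled and sized by capillary electrophoresis. DMSO defines baseline.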

Assay [14] can be described thus: ATG_Ets_CIS: Attagene CIS-FACTORIAL HepG2 Assay for human Erythroblast Transformation Specific (ETS) (AID 2282941). The conditions noted are these: HepG2 ETS cis-reporter transcription, actives raise or lower the signal. In a few lines: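 Cis-regulated reporter mRNA induction in HepG2 (transient transfection), 24 h exposure, RT-PCR plus capillary electrophoresis detection; DMSO serves as negative control and baseline.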

Assay [15] has as its target Hepatocyte nuclear factor 3-beta (Homo sapiens) (UniProt Q9Y261). Briefly: ATG_FoxA2_CIS: Attagene CIS-FACTORIAL HepG2 Assay for human Forkhead box A2 (FOXA2) (AID 2282942). The conditions noted are these: HepG2 cis-reporter transcription factor activity, 24 h; actives raise or lower the signal. In a few lines:
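Multiplexed cis-element reporter assay in transiently transfected HepG2. Twenty-four hours post-dosing, RNA was reverse-transcribed, amplified, FAM-labelled, HpaI-digested and separated by CE. Activity gain or loss relative to DMSO.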

Assay [16] can be described thus: ATG_FoxO_CIS: Attagene CIS-FACTORIAL HepG2 Assay for human Forkhead box O (FoxO) (AID 2282943). The conditions noted are these: HepG2 Attagene cis-reporter, FoxO element, mRNA; actives raise or lower the signal. The method in brief:
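HepG2 cells transiently transfected with cis-element-driven reporter units report endogenous FoxO activity. After 24 h chemical exposure, reporter mRNA quantified by RT-PCR, fluorescent labeling, HpaI digestion and capillary electrophoresis; bidirectional fit versus DMSO.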

Assay [17] in a line: ATG_GATA_CIS: Attagene CIS-FACTORIAL HepG2 Assay for human GATA Binding Protein (AID 2282944). The conditions noted are these: HepG2 GATA cis-element reporter, Attagene multiplex mRNA; actives raise or lower the signal. The method in brief:
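Endogenous transcription factor activity was captured through cis-promoter-driven reporters in transfected HepG2 cells. After 24 h exposure, reporter transcripts were quantified by RT-PCR with fluorescent capillary electrophoresis, and responses fitted both directions against DMSO.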

Assay [18] can be described thus: ATG_GLI_CIS: Attagene CIS-FACTORIAL HepG2 Assay for human Zinc Finger Protein GLI1 (AID 2282945). The conditions noted are these: HepG2, Attagene cis-factorial reporter mRNA, GLI element; actives raise or lower the signal. The method in brief:
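Transiently transfected HepG2 cells report endogenous transcription factor activity via cis-element-driven reporter units. After 24 h compound exposure, reporter mRNA was measured by RT-PCR with capillary electrophoresis; bidirectional fitting against DMSO baseline.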

Assay [19] in a line: ATG_AP_2_CIS: Attagene CIS-FACTORIAL HepG2 Assay for human Activator Protein 2 (AP-2) (AID 2282932). The conditions noted are these: HepG2 AP-2 cis-reporter, Attagene transcription factor profiling; actives raise or lower the signal. The method in brief:
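Read-out: fluorescent reporter mRNA via RT-PCR and capillary electrophoresis, 24 h post-dose in transiently transfected HepG2. Endogenous factors drive cis-promoter reporters; gain or loss of signal fitted bidirectionally against DMSO.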

Assay [20] in a line: ATG_ERE_CIS: Attagene CIS-FACTORIAL HepG2 Assay for Estrogen Response Element (ERE) (AID 2282940). The conditions noted are these: HepG2 ERE cis-reporter, Attagene RNA transcript; actives raise or lower the signal. The method in brief: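 Cells used were human hepatoma HepG2, transfected with multiple reporter transcription units under cis-regulatory promoters. Reporter mRNA, read 24 h post-dosing via fluorescent RT-PCR products on capillary electrophoresis, was fitted bidirectionally relative to DMSO.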

Chain of Hepatocyte nuclear factor 3-beta (Homo sapiens) (Q9Y261 whole entry, looked up): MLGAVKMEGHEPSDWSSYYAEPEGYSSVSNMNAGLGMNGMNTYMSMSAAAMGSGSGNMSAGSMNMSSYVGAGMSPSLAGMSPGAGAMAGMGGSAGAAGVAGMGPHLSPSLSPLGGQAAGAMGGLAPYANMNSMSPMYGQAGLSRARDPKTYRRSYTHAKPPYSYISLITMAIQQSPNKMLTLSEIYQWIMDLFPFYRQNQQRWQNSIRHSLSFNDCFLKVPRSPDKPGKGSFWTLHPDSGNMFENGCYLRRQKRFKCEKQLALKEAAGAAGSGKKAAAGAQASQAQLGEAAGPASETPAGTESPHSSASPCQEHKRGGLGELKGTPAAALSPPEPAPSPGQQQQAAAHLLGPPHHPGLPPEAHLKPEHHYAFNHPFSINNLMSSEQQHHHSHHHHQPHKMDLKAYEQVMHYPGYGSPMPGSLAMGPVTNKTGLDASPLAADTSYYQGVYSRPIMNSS
Chain of CCAAT/enhancer-binding protein beta (Homo sapiens) (P17676 whole entry, looked up): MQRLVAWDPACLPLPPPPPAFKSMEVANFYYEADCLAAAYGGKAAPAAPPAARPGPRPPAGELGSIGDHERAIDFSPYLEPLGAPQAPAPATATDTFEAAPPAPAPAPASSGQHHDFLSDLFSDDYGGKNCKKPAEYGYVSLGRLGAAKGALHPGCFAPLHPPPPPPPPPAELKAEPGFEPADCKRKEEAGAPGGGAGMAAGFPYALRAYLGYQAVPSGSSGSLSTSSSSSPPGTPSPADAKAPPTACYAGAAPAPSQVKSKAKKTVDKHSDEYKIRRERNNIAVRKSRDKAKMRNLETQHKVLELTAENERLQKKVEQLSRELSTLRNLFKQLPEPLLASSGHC
Chain of Aryl hydrocarbon receptor (Homo sapiens) (P35869 whole entry, looked up): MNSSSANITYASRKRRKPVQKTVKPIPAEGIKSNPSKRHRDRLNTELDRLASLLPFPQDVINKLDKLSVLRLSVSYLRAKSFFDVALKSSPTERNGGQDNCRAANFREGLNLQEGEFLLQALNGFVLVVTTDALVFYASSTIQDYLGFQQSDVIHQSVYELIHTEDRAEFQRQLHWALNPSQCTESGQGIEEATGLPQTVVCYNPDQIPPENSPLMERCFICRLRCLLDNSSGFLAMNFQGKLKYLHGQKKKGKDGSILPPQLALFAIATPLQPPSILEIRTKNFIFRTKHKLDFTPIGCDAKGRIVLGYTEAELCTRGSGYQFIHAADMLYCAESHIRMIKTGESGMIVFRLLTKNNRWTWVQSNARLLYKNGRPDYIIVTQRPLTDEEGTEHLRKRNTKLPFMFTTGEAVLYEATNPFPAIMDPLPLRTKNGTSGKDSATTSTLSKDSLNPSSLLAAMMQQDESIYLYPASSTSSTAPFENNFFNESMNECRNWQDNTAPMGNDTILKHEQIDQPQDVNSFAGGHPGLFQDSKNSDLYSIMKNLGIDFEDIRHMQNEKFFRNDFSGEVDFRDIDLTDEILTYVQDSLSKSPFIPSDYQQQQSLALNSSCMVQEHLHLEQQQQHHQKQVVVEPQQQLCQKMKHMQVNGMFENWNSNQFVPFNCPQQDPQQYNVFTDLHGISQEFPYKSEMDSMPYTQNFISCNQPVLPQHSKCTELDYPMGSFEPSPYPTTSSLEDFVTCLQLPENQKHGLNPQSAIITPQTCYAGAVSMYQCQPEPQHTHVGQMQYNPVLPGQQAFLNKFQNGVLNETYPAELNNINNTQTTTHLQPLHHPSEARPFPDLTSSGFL
Chain of Transcription factor E2F1 (Homo sapiens) (Q01094 whole entry, looked up): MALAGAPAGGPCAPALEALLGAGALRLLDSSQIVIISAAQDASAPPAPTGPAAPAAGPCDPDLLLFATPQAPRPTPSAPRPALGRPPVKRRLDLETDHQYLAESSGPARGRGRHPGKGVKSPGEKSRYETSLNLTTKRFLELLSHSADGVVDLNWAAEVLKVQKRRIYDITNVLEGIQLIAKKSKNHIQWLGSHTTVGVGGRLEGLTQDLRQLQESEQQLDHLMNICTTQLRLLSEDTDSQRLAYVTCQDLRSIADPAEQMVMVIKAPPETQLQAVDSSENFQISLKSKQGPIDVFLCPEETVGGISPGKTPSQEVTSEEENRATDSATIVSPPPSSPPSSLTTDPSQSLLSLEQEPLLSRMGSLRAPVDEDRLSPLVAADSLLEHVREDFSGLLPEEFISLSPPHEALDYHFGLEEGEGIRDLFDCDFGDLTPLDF
Chain of Retinoic acid receptor alpha (Homo sapiens) (P10276 whole entry, looked up): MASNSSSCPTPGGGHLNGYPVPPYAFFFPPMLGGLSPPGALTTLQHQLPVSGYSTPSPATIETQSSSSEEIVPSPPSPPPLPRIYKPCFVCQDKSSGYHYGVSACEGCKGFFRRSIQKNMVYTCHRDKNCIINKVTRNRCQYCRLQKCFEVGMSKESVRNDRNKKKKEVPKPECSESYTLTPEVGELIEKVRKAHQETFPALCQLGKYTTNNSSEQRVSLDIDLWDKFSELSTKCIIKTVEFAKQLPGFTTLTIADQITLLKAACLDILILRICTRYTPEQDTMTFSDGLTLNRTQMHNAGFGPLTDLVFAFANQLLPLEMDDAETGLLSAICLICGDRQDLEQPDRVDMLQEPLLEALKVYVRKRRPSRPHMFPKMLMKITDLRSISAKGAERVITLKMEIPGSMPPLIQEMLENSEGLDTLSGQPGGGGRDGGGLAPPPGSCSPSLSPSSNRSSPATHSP

As to `CC(C)(C)OOC(=O)c1ccccc1`, the call in [1], in assay [2], in assay [4], in assay [5], in [7] and in [8] was inactive. For the same compound, the result in [10], in assay [11], in [12], in assay [13], in assay [14] and in [15] was inactive. Also, the outcome in assay [17] and in assay [18] was inactive. Moreover, the concentration at half-maximal activity (AC50) in assay [3] was 74.8 µM (active); in [6], 130 µM (active); in assay [9], 158 µM (active); in assay [16], 156 µM (active).

Turning to `CN(C)C(=O)Nc1ccc(Cl)cc1`, the compound was called inactive in [1], in [2], in assay [3], in [4], in [6] and in assay [19]. Besides, the compound was called inactive in [7], in assay [9], in assay [10], in assay [11], in assay [12] and in assay [13]. The compound was called inactive in assay [14], in assay [15], in [16], in assay [17] and in assay [18]. For the same compound, in assay [5], the AC50 was 58.5 µM (active).

On to `C[N+](C)(C)CC1CO1` (stereo not given), for which the compound was called inactive in assay [1], in assay [2], in assay [3], in [4], in assay [5] and in assay [19]. The compound was called inactive in assay [7], in assay [8], in [9], in assay [10], in [11] and in assay [12]. Also, the result in assay [13], in assay [20], in assay [14], in assay [15], in assay [16] and in [17] was inactive. In [18], the compound was classed as inactive.

Take `N#CC(Br)Br`: the compound was called inactive in [1], in assay [2], in assay [3], in assay [4], in [5] and in assay [6]. The outcome in assay [19], in assay [7], in assay [8], in [9], in assay [10] and in assay [11] was inactive. Further, the compound was classed as inactive in [12], in [13], in assay [14], in assay [15], in assay [16] and in assay [17]. The compound was called inactive in assay [18]. Further, the concentration at half-maximal activity (AC50) in assay [20] is 76.7 µM (active).

`CCCSC(=O)N(CCC)CCC`: the compound was classed as inactive in [1], in assay [2], in assay [3], in assay [4], in assay [5] and in [6]. The compound was classed as inactive in assay [19], in assay [7], in [9], in assay [10], in [11] and in assay [12]. Besides, the compound was classed as inactive in [13], in [14], in [15], in assay [16], in assay [17] and in assay [18].

Consider `Cc1ccc(N=C=O)cc1N=C=O`, for which the outcome in assay [1], in assay [2], in assay [3], in assay [4], in assay [5] and in assay [6] was inactive. Besides, the result in [7], in assay [8], in assay [9], in [10], in assay [11] and in assay [12] was inactive. Moreover, the outcome in assay [13], in [14], in assay [15], in assay [16], in assay [17] and in assay [18] was inactive.

Take `OCCCl`: the compound was classed as inactive in assay [1], in assay [2], in [3], in assay [4], in assay [5] and in [6]. In addition, the call in assay [19], in [7], in [8], in [9], in [10] and in [11] was inactive. The outcome in [12], in assay [13], in [14], in [15], in assay [16] and in assay [17] was inactive. The outcome in [18] was inactive.

Usually AC50 stands for the concentration at which the activity in the assay is half-maximal.
